{"source": "the supplement of paper PMC6555819", "data": [{"tested_on": "VDR:RXRa (NR concentration 270 nM, RXRa partner concentration 90 nM)", "experiment": "PBM binding z-score (relative to random genomic background probes); higher = stronger binding; sequences stand for … in GC…GCGATTGACAGCGTAGAATGAAGG", "method": "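Protein-binding microarray (Agilent 4x180K custom design, double-stranded 60-nt probes: 5' GC cap, 34-nt variable region, 24-nt constant primer region; full probe sequence given). Purified or IVT nuclear receptor:RXRα heterodimers (3:1 NR:RXRα, mostly 270:90 nM) or homodimers were incubated for 1 h in PBS with 2% milk and no ligand, then detected with Alexa488 antibodies. Fluorescence from o1-orientation probes (~5 replicates averaged) was converted to z-scores against 500 random hg19 background probes. Variable regions are seed direct-repeat (DR0–DR5) sites, all their single-nucleotide variants and half-site ablations.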", "values": [{"sequence": "TGTCAAAGTTCACAGGTAACGTAAGTATCCACAC", "PBM binding z-score": 4.54}, {"sequence": "TTACCACGGTGAAAGGTCGTTGATGCACGCCTTG", "PBM binding z-score": 1.99}, {"sequence": "CTAGACAGGTGAAAGGTAACTCAGTCTGGTACGC", "PBM binding z-score": 0.828}, {"sequence": "TCTTGTAGATCAGCAGGTGAAGAAAGCTGGCCAA", "PBM binding z-score": 0.208}, {"sequence": "CGAACGAGGGCATGAGTTGATAGCTAATGCCGAT", "PBM binding z-score": 1.37}, {"sequence": "ATCTCTAGGTAAGACTCAGTTCATTGAAGAACGC", "PBM binding z-score": 2.42}, {"sequence": "TCGAGTAGGTTACCAATGGCGCATTCAGCTTTCT", "PBM binding z-score": 0.111}, {"sequence": "TGAAGGAGGTTATAAGATCAGGGAACGTTGCAAA", "PBM binding z-score": 0.323}, {"sequence": "TATACAGGGTCGAAGGCCAGAGTACGAATGTCGA", "PBM binding z-score": 1.56}, {"sequence": "AGTCAAAGTTAAGGACGAGGTAACGTAAAGCACG", "PBM binding z-score": -0.131}, {"sequence": "TATACAGGGTCAAAGGCCATAGTACGAATGTCGA", "PBM binding z-score": 5.08}, {"sequence": "ATCGAAAGGTCGTGAGGTGAATATACAGAAAGGC", "PBM binding z-score": 3.88}, {"sequence": "ACAGACAGGTGAGTGATGGTAACTCAGCTGGACG", "PBM binding z-score": -0.122}, {"sequence": "CTCGAAAGGTCGGTTGAGGTGAATATACGGATAA", "PBM binding z-score": 2.79}, {"sequence": "TGTCAAAGTTCAAAGGTAACTTAAGTATCCACAC", "PBM binding z-score": 5.09}, {"sequence": "CGAACTAGGTCAGAACAGGACAGGGAAGGATGAT", "PBM binding z-score": 0.511}, {"sequence": "CCTAGCAGGCCAATCTGGGTCACGCAAGGCTTGA", "PBM binding z-score": 1.14}, {"sequence": "TCTTGTAGATCAACAGGAGGTTAAGAGAGATCGA", "PBM binding z-score": 0.733}, {"sequence": "TCATATAGCTAAAAGGTGAAAGTCGGTGTGGTAA", "PBM binding z-score": 0.864}, {"sequence": "CATACAGGGTCAGCTAAGCCAGAGTAGGGACGGC", "PBM binding z-score": 2.69}, {"sequence": "ACTATTAGTTGGCTTAGGGCAACCGATACGACGC", "PBM binding z-score": 0.158}, {"sequence": "GATACAGGGTCAGCTAGAGGCCAGAGGATGGAAA", "PBM binding z-score": 3.12}, {"sequence": "AGAATGAGGTTACCAAAGAGCAGGGAAACGCTTG", "PBM binding z-score": 1.05}, {"sequence": "CGAACTAGGTCATACAGGACAGTGAATACATTGA", "PBM binding z-score": 3.99}, {"sequence": "CCTACTGGGCCTAGGTCATTGATCAGTCAAAGCA", "PBM binding z-score": 0.813}, {"sequence": "GCTAGCAAGCCATTTGGGTCACTCAATGACGGGC", "PBM binding z-score": -0.0244}, {"sequence": "CCCGACAGGTGAGAAGGTAACTCAGCCTCGATTA", "PBM binding z-score": -0.17}, {"sequence": "GCTAGTTCGTCAGTAAAAGGTCACACACCGGTCG", "PBM binding z-score": 4.28}, {"sequence": "GCAGACAGGTGAAGCGCAGGTAACTCAGGGTGGC", "PBM binding z-score": -0.67}, {"sequence": "TCGAGTAGGTTAGTCGGTGCATTCAGCCAACATA", "PBM binding z-score": 3.31}, {"sequence": "ATCTCTAGGGAAAGTTCAGTGAAAGATCGATAGA", "PBM binding z-score": 1.12}, {"sequence": "TCGAGTAGGTTAGGGGCATCCAGAATGGCGTCGA", "PBM binding z-score": 0.536}, {"sequence": "TCTTGGAGATCAATAGAGGTTAAGAAAGTGCGCT", "PBM binding z-score": 2.08}, {"sequence": "TCTTGTAGATCAAGCAGGTTACGAAAGCCTGAGT", "PBM binding z-score": 0.633}, {"sequence": "GCATATAGGTAATACAAGGTGAAAGTCCGATTGT", "PBM binding z-score": 0.299}, {"sequence": "TGTGCTAGGTCAGTTGGTCAGCTAACGAGCTGCC", "PBM binding z-score": -0.0889}, {"sequence": "TCAGACACGTGAAGGTAACTCAGGTACGCAGTCG", "PBM binding z-score": 0.881}, {"sequence": "CGTCAAAATTCAAGGTAACGTAACAGAAAGCAGC", "PBM binding z-score": 0.111}, {"sequence": "CAGCCTCGGTCAGGGCCAGTATAGGAGGAACGTT", "PBM binding z-score": -0.628}, {"sequence": "ACCCGGAGGACAAAGGTCAGAGCTACGCCAGTGA", "PBM binding z-score": 3.2}]}]}
